# Source: PubChem BioAssay AID2315 (National Center for Advancing Translational Sciences (NCATS), 2010)
# Screen size: about 290,000 compounds; about 27,000 (9.3%) were called active. Shown is part of a subset that was picked to be rich in actives. Unmarked numbers belong to inactive results. Rule as the data show it: active = inhibition mostly above about 28% (no sharp cut-off); inactive = mostly below about 43%.
# Experiment: A qHTS for Small Molecule Inhibitors of Shiga Toxin; also: 0% is about no effect
# Conditions: Vero cells, Shiga toxin protein synthesis inhibition reporter; at 38.7 µM, stronger effect = higher value
row,Structure (SMILES),inhibition
1,Cc1c(S(=O)(=O)N2CC(C)CC(C)C2)c(=O)n(C)c(=O)n1C (stereo not given),-33.2%
2,COCCNC(=O)c1ccccc1-c1nc(-c2ccccc2Cl)no1,79.4% (active)
3,CC1(C)CCSC(/C=C/c2ccccc2)=N1,52.2% (active)
4,COc1ccc(Nc2nnc(C)c3ccccc23)cc1,106% (active)
5,CCNC(=S)NNC(=O)c1ccc2ncccc2c1,38%
6,Cc1cc(=O)oc2c(C)c(OCC(=O)NCCN3CCOCC3)ccc12,-1.86%
7,CC(=O)OCC(NC(=O)C(Cc1ccccc1)NC(=O)OC(C)(C)C)C1OC(n2ccc(=O)[nH]c2=O)C(OC(C)=O)C1OC(C)=O (stereo not given),7.84%
8,Cc1cccc(NC(=O)c2cc([N+](=O)[O-])ccc2N2CCN(C)CC2)c1,1.74%
9,O=C(Cn1ccc2cc(S(=O)(=O)N3CCCC3)ccc21)NCc1ccccc1,-6.39%
10,Cn1c(NC(=O)c2ccccc2)nc2ccccc21,43.5% (active)
11,COc1cccc(OC)c1OCCN1CCN(C(=O)c2ccco2)CC1,-15.7%
12,CCn1nc(C)c(CNC(=O)C2CCC(=O)N(Cc3cccc(F)c3)C2)c1C (stereo not given),-13.2%
13,S=C(NNC(=S)NC1CC2CCC1C2)NC1CC2C=CC1C2 (stereo not given),38%
14,COc1ccc(C(=O)NC(C)Cn2nc(C)cc2C)cc1OC1CCN(C(C)=O)CC1 (stereo not given),-5.64%
15,Cc1cccc(N(C)C(=O)c2cc(S(=O)(=O)N3CCCCC3)c[nH]2)c1,-6.21%
16,COc1ccc(-c2c3c(=O)n(C)c(=O)n(C)c3cn2-c2cccc(OC)c2)cc1,4.73%
17,Clc1ccc(C[n+]2cc(-c3ccccc3)n3c2CCC3)cc1,12.3%
18,Cc1cccc(NC(=O)C2CCCN(C(=O)Nc3ccc(F)cc3)C2)c1C (stereo not given),1.84%
19,CCNC(=O)c1cnn(-c2ccccc2)c1-c1ccccc1,-0.867%
20,O=C(Nc1ccn(Cc2ccccc2)n1)c1cccc(F)c1,63.4% (active)
21,Cn1c(=O)c2c(nc(NCCNC(=O)c3ccco3)n2Cc2ccccc2F)n(C)c1=O,-9.7%
22,CCOc1cccc2c1OC1(CCCCC1)N1N=C(c3cccnc3)CC21 (stereo not given),42.4% (active)
23,CCCCC(c1nnnn1CS(=O)(=O)c1ccc(C)cc1)N1CCC(C(N)=O)CC1 (stereo not given),-8.35%
24,O=C(NCCCN1CCOCC1)c1cc(-c2ccccc2F)no1,54.8% (active)

row,Structure (SMILES),inhibition
1,Cc1ccc(N/C=C/C(=O)c2ccccc2)cc1C,17.5%
2,COc1ccc(C(=O)NC2CC2)cc1OC1CCN(Cc2ccc(SC)cc2)CC1,-0.345%
3,CCc1ccc(Nc2ncc3c(n2)CC(c2ccco2)CC3=O)cc1 (stereo not given),72.5% (active)
4,Nc1cc(N2CCCCCC2)c2nonc2c1[N+](=O)[O-],-13.9%
5,CCOc1ccc(-n2c(N)c(C(=O)NCC3CCCO3)sc2=S)cc1 (stereo not given),-14.3%
6,COc1cc(NS(=O)(=O)c2ccc(NC(=S)NC(=O)c3ccc(Br)cc3)cc2)ncn1,-2.95%
7,CCOc1ccc2nc(Cl)c(C3CC(c4ccccc4)=NN3C(=O)c3cccs3)cc2c1 (stereo not given),-5.57%
8,COc1cccc(/C=N\NC(=O)C2=NNC(=O)C2C)c1O (stereo not given),66.4% (active)
9,O=C(NCc1nnc(SCC(=O)N2CCCCCC2)o1)c1ccc(F)cc1,-3.11%
10,CCCc1nnc(NC(=O)c2cccs2)s1,39%
11,O=C(CC(n1cncn1)C(Cl)(Cl)Cl)c1ccc([N+](=O)[O-])cc1 (stereo not given),-7.92%
12,O=C1C[C@@H](c2ccc3ccccc3c2)N1S(=O)(=O)c1ccccc1[N+](=O)[O-],-7.61%
13,Cc1ccc(CNC(=O)Cn2cnc(S(=O)(=O)N3CCCCC3)c2)o1,0.422%
14,CC1(c2ccc3ccccc3c2)NC(=O)NC1=O (stereo not given),9.07%
15,COC(=O)CN1C(=O)C(C)(C)Oc2ccc(C(=O)Nc3cccc(OC)c3)cc21,-0.621%
16,O=C(NCCc1csc(-c2ccccc2)n1)c1ccccc1F,40.5%
17,Cc1oc2nc(SCC(=O)Nc3ccc(S(N)(=O)=O)cc3)nc(NC(=O)c3ccccc3)c2c1C,-13.4%
18,Cc1nc2cc(NCc3cccs3)ccc2n1C,47.7% (active)
19,COc1ccc(S(=O)(=O)NCCc2cc3ccc(C)c(C)c3[nH]c2=O)cc1,1.8%
20,C/C(CC(=O)Nc1ccc(N(C)C)cc1)=N\NC(=O)c1ccccc1F,121% (active)
21,S=C(NCCc1ccccc1)NCc1ccccc1Cl,18.4%
22,COc1cccc(N(CC(=O)NC2CCCCCC2)S(=O)(=O)c2ccccc2)c1,-29.3%
23,COc1ccc(Cl)cc1NC(=O)CN(C)C(=O)CCCc1c[nH]c2ccccc12,-2.46%
24,CCOC(=O)c1c(S(=O)(=O)NCC(=O)Nc2ccc(C)cc2)c(C)n(C)c1C,-5.73%

row,Structure (SMILES),inhibition
1,COC(=O)c1c(C)[nH]c(C(=O)NCCc2ccc(S(N)(=O)=O)cc2)c1C,2.99%
2,COc1ccc(C(CNC(=O)COc2ccccc2OC)N2CCCCC2)cc1 (stereo not given),-20.7%
3,O=C(NCCS(=O)(=O)c1ccc(Br)cc1)c1ccccc1Cl,-1.37%
4,COc1ccc(NC(=O)CN2C(=O)CSC2=O)cc1,-1.96%
5,COc1cc(NC(=O)C2=CC(c3ccco3)=NS(=O)(=O)N2C)cc(OC)c1OC,-2.22%
6,C/C(=N\NC(=O)c1ccc2ccccc2c1)c1cccnc1,43.1%
7,Cn1c(Nc2ccccc2)cc(=O)n(C)c1=O,-6%
8,CN(C)c1nc(Nc2ccc(Cl)c(Cl)c2)nc(N(C)C)n1,-11.2%
9,CC(=O)Oc1ccccc1C(=O)Nc1ncc([N+](=O)[O-])s1,77.1% (active)
10,Cc1ccc(SCCC(=O)NCc2ccccn2)cc1,-6.02%
11,O=C(Nc1ccc2oc(-c3ccc4ccccc4c3)nc2c1)c1cccs1,80.9% (active)
12,CCc1ccc(C(CNc2nc(C(F)(F)F)nc3ccccc23)N(C)C)cc1 (stereo not given),-12.5%
13,COCc1nnc(NC(=O)CS(=O)(=O)Cc2ccccc2)s1,3.05%
14,Cc1cc(C)cc(OCC(=O)Nc2cc(NC(=O)COc3cc(C)cc(C)c3)cc(C(=O)O)c2)c1,-3.47%
15,CC(=O)NC(CC(=O)Nc1nc(-c2ccccc2)c(C(C)=O)s1)c1ccccc1 (stereo not given),-5.9%
16,Cc1nc(-c2ccc(F)cc2)c(CC(=O)N2CCN(S(=O)(=O)c3ccc(F)cc3)CC2)s1,26.6%
17,COc1ccc(NC(=O)CSc2ccc(-c3ccco3)nn2)c(OC)c1,-11.2%
18,Cc1ccc(-c2nc(CSCC(=O)NC3CCN(Cc4ccccc4)CC3)c(C)o2)cc1,1.51%
19,O=C(Oc1ccc(F)cc1)N1CCOCC1,-2.55%
20,CSc1cccc(NC(=O)CN2C(=O)COc3ccc(S(=O)(=O)N4CCOCC4)cc32)c1,10.9%
21,CN(C(=O)CSc1nnc(-c2c[nH]c3ccccc23)o1)C1CCS(=O)(=O)C1 (stereo not given),-1.73%
22,CC(=O)OC(C(=O)NCCc1ccccc1)c1cccnc1 (stereo not given),-5.15%
23,COc1ccc(-n2ncc3c(N4CCc5ccccc54)ncnc32)cc1,105% (active)
24,O=[N+]([O-])c1cccc(Nc2c3ccccc3nc3ccccc23)c1,-12.3%

row,Structure (SMILES),inhibition
1,CCNC(=S)NNC(=O)Cc1ccccc1,-8.55%
2,COc1cccc2sc(N(CCCN(C)C)C(=O)CCS(=O)(=O)c3ccccc3)nc12,8.49%
3,COc1ccc(N(C(=O)c2snc(C(N)=O)c2N)C(C(=O)NC2CCCC2)c2ccc(C)o2)c(OC)c1 (stereo not given),-6.03%
4,Nc1nc(NCC2CCCO2)nc(Nc2ccccc2F)c1[N+](=O)[O-] (stereo not given),3.33%
5,O=C(CC1CCCCC1)NCc1ccc(F)cc1,61.1% (active)
6,CCC(C)N1CC(=O)N2Cc3[nH]c4ccccc4c3C[C@H]2C1=O (stereo not given in full),-5.65%
7,CCC(=O)N1CCCc2ccccc21,14.2%
8,CCOc1ccc(N(CC(=O)Nc2ccccc2F)S(=O)(=O)c2c(C)[nH]c(=O)[nH]c2=O)cc1,-4.99%
9,O=C(Cc1ccc(Cl)cc1)NC1CCS(=O)(=O)C1 (stereo not given),1.56%
10,Cc1ccc2nc(NC(=O)C3CCN(S(=O)(=O)c4ccc5c(c4)oc(=O)n5C)CC3)sc2c1,-20.5%
11,O=C(NC1CCCC1)C(c1c(F)cccc1Cl)N(C(=O)c1csnn1)C1CC1 (stereo not given),-2.62%
12,O=C(O)C1=NN(c2c(F)c(F)cc(F)c2F)C(=O)CC1,-10.3%
13,Cn1c(=O)c2sccc2n(Cc2ccc(Br)cc2)c1=O,22.9%
14,CC(/C=N/NC(=O)c1ccncc1)=C\c1ccco1,27%
15,Cc1cc(N(C)C)nc(Cl)n1,-9.68%
16,CN1CCC(=O)N([C@H](CO)Cc2ccccc2)CC1,-4.98%
17,O=C(N/N=C/c1sc(N2CCCCC2)nc1-c1cccs1)c1cccnc1,-9.51%
18,CCCOC(=O)Cc1c(O)c2ccccc2[nH]c1=O,2.32%
19,Cc1ccc(NC(=O)CN(C)Cc2ccc(F)cc2)c([N+](=O)[O-])c1,19.4%
20,COc1ccc(/C=C/c2noc(-c3ccccc3OC(C)=O)n2)cc1,50.5% (active)
21,COc1ccccc1C1/C(=C(/O)c2ccc(OC(C)C)cc2)C(=O)C(=O)N1c1cc(C)on1 (stereo not given),-22.9%
22,COCCCn1c(CCC(=O)O)ccc1-c1ccc(F)cc1,13%
23,CSc1ccccc1NC(=O)c1ccc2c(c1)CCN2S(C)(=O)=O,38.2% (active)
